Experimental data from PubChem BioAssay (NCI).
Compounds without any hit were thinned out: in the full panel of roughly 79,000, 15% have a hit. Calls of active or inactive are those of the source. No stated cut-off is given here; in the data, active means growth inhibition above about 70%; inactive means the rest.

Experiments:
[1] = NCI Yeast Anticancer Drug Screen. Data for the rad50 strain (AID 155);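 further: 0% = growth of vehicle-only cultures of the same strain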; settings: S. cerevisiae rad50 strain growth inhibition; at 50.0 µM; hits give high values
Outline: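 Growth of the mutant yeast was measured after compound exposure and referenced to vehicle-treated cultures.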

[2] = NCI Yeast Anticancer Drug Screen. Data for the mec2-1 strain (AID 157); settings: S. cerevisiae mec2-1 strain, at 50.0 µM, hits give high values
Outline: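 Mutant yeast (mec2-1) grown with compound; growth inhibition relative to vehicle control reported.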

[3] = NCI Yeast Anticancer Drug Screen. Data for the sgs1 mgt1 strain (AID 161);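 further: 0% = growth of cultures given vehicle only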; settings: S. cerevisiae sgs1 mgt1 strain, at 50.0 µM, hits give high values
Outline: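 This yeast growth screen uses a strain with defined DNA-repair lesions; compound-treated growth is compared with vehicle-treated growth.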

[4] = NCI Yeast Anticancer Drug Screen. Data for the cln2 rad14 strain (AID 165);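 further: 0% = growth equal to vehicle treated cultures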; settings: S. cerevisiae cln2 rad14 strain, at 50.0 µM, hits give high values
Outline: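 Readout is yeast growth inhibition versus vehicle-treated controls, using a strain with cln2 and rad14 alterations exposed to compound.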

[5] = NCI Yeast Anticancer Drug Screen. Data for the bub3 strain (AID 167); settings: S. cerevisiae bub3 mutant strain, at 50.0 µM, hits give high values
Outline: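 Whole-cell yeast assay. The mutant strain was incubated with compounds, and growth inhibition was determined by comparison with vehicle-treated cells.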

[6] = NCI Yeast Anticancer Drug Screen. Data for the mlh1 rad18 strain (AID 175); settings: S. cerevisiae mlh1 rad18 strain growth inhibition; at 50.0 µM; hits give high values
Outline: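 Genetically defined yeast (DNA repair-deficient) exposed to compounds; growth inhibition determined relative to vehicle.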

Measured: growth inhibition

C/C(=C\C(=O)c1cccc([N+](=O)[O-])c1)c1cccc([N+](=O)[O-])c1
inactive: [1] 1.35% | [2] 15.3% | [3] 0.7% | [4] -21.6% | [5] 2.6% | [6] 29.6%

COc1ccc(N2C(=O)C3CC(c4ccc(Br)cc4)c4c([nH]c5ccccc45)C3C2=O)cc1 (stereo unspecified)
inactive: [1] 1.7% | [2] -14.4% | [3] 5.55% | [4] -51.8% | [5] 2.9% | [6] -4.95%

COc1ccc(-c2cc(-c3ccccc3)n[nH]2)cc1
inactive: [1] 24% | [2] 27.7% | [3] 43.8% | [4] -13.9% | [5] 47.9% | [6] 33.4%

NC(Cc1ccc(CP(=O)(O)O)cc1)C(=O)O (stereo unspecified)
inactive: [1] -44.8% | [2] -61.3% | [3] -55.1% | [4] -20% | [5] -27.5% | [6] -70.3%

CN(C)C(=O)Nc1cccc(OC(=O)NCCCl)c1
inactive: [1] 6.55% | [2] 52.5% | [3] 30.7% | [4] 0.9% | [5] 41% | [6] 20.7%

Cc1cc(C)n(-c2nnc(-n3nc(C)cc3C)c3ccccc23)n1
inactive: [1] -12.4% | [2] -1.75% | [3] -21.6% | [4] -5.45% | [5] -5.5% | [6] -3.9%

N=C(N)C1CC1
inactive: [1] -6.75% | [2] -9.5% | [3] -8.9% | [4] 12.8% | [5] 2.4% | [6] -13.2%

FC(F)(F)c1cccc(NC(=S)N2CCOCC2)c1
inactive: [1] 0.35% | [2] -2% | [3] 1.05% | [4] -4.2% | [5] 0.3% | [6] -11.7%

CCN(CC)CCOc1ccc2ccccc2c1C(Cc1ccccc1)NCCO (stereo unspecified)
inactive: [1] -13.2% | [2] 1.95% | [3] -20.2% | [4] -19.6% | [5] 3% | [6] 3.05%

CCOC(=O)N1C2c3ccccc3C3C(C21)N3C(=O)OCC (stereo unspecified)
inactive: [1] -0.3% | [2] -12.3% | [3] 0.3% | [4] 1.95% | [5] 3.9% | [6] -11.4%

Cc1cc2c(=O)c(C)c[nH]c2cc1Cl
inactive: [1] -21.6% | [2] 5.2% | [3] -2.6% | [4] -46.1% | [5] -10.6% | [6] -7.55%

CC(C)(C)C1=CC(=N/S(=O)(=O)c2ccccc2)/C(N=[N+]=[N-])=C(Cl)C/1=N\S(=O)(=O)c1ccccc1
inactive: [1] 54.8% | [2] 27.4% | [3] 48.2% | [4] 14% | [5] 23.6% | [6] 39%

Cc1ccc(S(=O)(=O)Nn2nnnc2N)cc1
inactive: [1] -7.85% | [2] 11.7% | [3] -7.6% | [4] -4.4% | [5] -4.65% | [6] 7.25%

COC(=O)CC[N+]1=CCC(c2ccccc2)(c2ccccc2)O1
inactive: [1] -9.55% | [2] -24.9% | [3] -20.8% | [4] 5.8% | [5] -15.9% | [6] -7.65%

Cc1cc(C)c([N+](=O)[O-])cc1[N+](=O)[O-]
inactive: [1] 7.5% | [2] 5.5% | [3] 9.45% | [4] -1.25% | [5] -3.4% | [6] 5.15%

COc1cc(CNc2ccc3nc4n(c(=O)c3c2)CCCCC4)cc(OC)c1OC
inactive: [1] -9.7% | [2] 13.4% | [3] 7.3% | [4] -19.2% | [5] -15.9% | [6] -21.2%

O=C1OC(=O)C2C3CC(C4OC34)C12 (stereo unspecified)
inactive: [1] -12.2% | [2] 29.3% | [3] -3.55% | [4] -20.8% | [5] -9.9% | [6] 4.05%

OCC1=CC(c2ccccc2)(c2ccccc2)c2ccccc21
active: [1] 95.2% | [2] 96.3% | [3] 96.7% | [4] 93.2% | [5] 95.5% | [6] 95.4%

COc1cc(OC)c2nc3ccccc3c(NCCC[N+](C)(C)[O-])c2c1[N+](=O)[O-]
inactive: [1] 7.65% | [2] -33.6% | [3] -12.9% | [4] -22.2% | [5] -14.2% | [6] -17.8%

Cc1ccc(S(=O)(=O)Oc2c([N+](=O)[O-])cc(-c3ccccc3)cc2[N+](=O)[O-])cc1
inactive: [1] 47.8% | [2] 37.4% | [3] 63% | [4] 34.5% | [5] 0.7% | [6] 31%

Cn1c(=S)c2[nH]c(SCCCc3ccccc3)nc2n(C)c1=O
inactive: [1] -19.4% | [2] -36% | [3] -5.8% | [4] -32.3% | [5] -25.9% | [6] 12.5%

O=C(O)/C(=N\O)c1cnnn1-c1ccccc1
inactive: [1] -5.95% | [2] 11.9% | [3] -8.45% | [4] 3.35% | [5] -17.6% | [6] -25.9%

COC(=O)c1c(C)cc(OC(=O)c2c(C)cc(OC)c(C)c2OC)c(C)c1O
inactive: [1] 14.6% | [2] 3.5% | [3] -2.15% | [4] 10.4% | [5] -0.65% | [6] 4.65%

CC1(C)CC(=O)C2=C(C1)NC(=S)C(C#N)C2c1ccccc1 (stereo unspecified)
inactive: [1] 10.2% | [2] -4% | [3] 14.7% | [4] 9.55% | [5] 21.1% | [6] 30.2%

O=C1C=C(Nc2ccccc2C(=O)c2ccccc2)c2ccccc2C1=O
inactive: [1] 18.9% | [2] -30.4% | [3] 6.65% | [4] 4.9% | [5] 14.8% | [6] 2.4%

FC(F)(F)c1cc(Cl)c2ccc3ccccc3c2n1
inactive: [1] 8.65% | [2] 5.3% | [3] 1.9% | [4] -62.4% | [5] 3.65% | [6] -12.8%

Nc1nnc2nc(CC(=O)c3ccccn3)/c(=C/C(=O)c3ccccn3)n12
inactive: [1] -7.3% | [2] -13.7% | [3] -2.8% | [4] -43.3% | [5] -26.9% | [6] -23.1%

O=S1(=O)C=C(c2ccccc2)C1
inactive: [1] -8.25% | [2] -2.4% | [3] -19.8% | [4] -33.4% | [5] 4.25% | [6] 8.6%

ClCc1nn(-c2ccccc2)c(CCl)c1CCl
inactive: [1] 46.6% | [2] 14.3% | [3] 18.4% | [4] -1.45% | [5] 8.25% | [6] -4.55%

c1ccc2c(c1)ncn2C1CCCCO1 (stereo unspecified)
inactive: [1] 4.7% | [2] -9.8% | [3] -16.8% | [4] 0.9% | [5] -7.45% | [6] -38.3%

Cc1cc(N(CCC#N)S(=O)(=O)c2ccccc2)ccc1C=Nc1ccc(C(=O)O)cc1
inactive: [1] -12.2% | [2] -8.35% | [3] -6.15% | [4] -3.8% | [5] 1.85% | [6] -6.85%

NC(Cc1ccc(S(=O)(=O)O)cc1)C(=O)NC(Cc1ccc(S(=O)(=O)O)cc1)C(=O)NC(Cc1ccc(S(=O)(=O)O)cc1)C(=O)O (stereo unspecified)
inactive: [1] -4.25% | [2] -14.8% | [3] 27.1% | [4] -9.5% | [5] 9.3% | [6] -8.2%

COC(=O)OCC1OC(OC(C)=O)C2OC(=O)OC12 (stereo unspecified)
inactive: [1] 8.55% | [2] -16.9% | [3] -16.7% | [4] 5.45% | [5] 2.35% | [6] -3.15%

CC(=O)OCC1OC(OC(C)=O)C(NS(=O)(=O)Cc2ccccc2)C(OC(C)=O)C1OC(C)=O (stereo unspecified)
inactive: [1] 10.5% | [2] 17.4% | [3] 13.7% | [4] -1.35% | [5] -1.2% | [6] 20.4%

C=C1CC[C@@H]2C(C)(C)CCC[C@@]2(C)[C@@H]1Cc1cc(O)ccc1O
active: [1] 86.8% | [2] 88.6% | [3] 87% | [4] 87.2% | [5] 87.9% | [6] 87.5%

C=C(Cl)COc1ccc(C(=O)c2ccccc2)cc1
inactive: [1] -4.5% | [2] -9% | [3] -6.5% | [4] -64% | [5] -7.25% | [6] -14.9%

Cn1c2ccccc2c(=O)c2cc(NC(=O)/C=C/C(=O)Nc3ccc4c(c3)c(=O)c3ccccc3n4C)ccc21
inactive: [1] -3.25% | [2] 0.75% | [3] -2.7% | [4] -14.6% | [5] -3.8% | [6] 5.9%

O=S(=O)(CS(=O)(=O)c1ccccc1Br)c1ccccc1Br
inactive: [1] -7.65% | [2] 30.3% | [3] -16% | [4] 13% | [5] 1.95% | [6] 6.95%

COC(=O)C(C(C[N+](=O)[O-])c1ccco1)=P(c1ccccc1)(c1ccccc1)c1ccccc1 (stereo unspecified)
active: [1] 89.5%
inactive: [2] 5.25% | [3] 45.6% | [4] 8.15% | [5] 0.95% | [6] 25.1%

N#Cc1c2c(c(=S)n(-c3ccc(Cl)cc3)c1N)CCCC2
inactive: [1] -4.4% | [2] -3.35% | [3] -5.8% | [4] 1.75% | [5] 6.85% | [6] -7.2%

COc1c2c(cc3nc4ccccc4nc13)CCC(C(C)(C)O)C2 (stereo unspecified)
inactive: [1] 17.9% | [2] -10.2% | [3] -3.45% | [4] 3.9% | [5] -0.7% | [6] 6.3%
